Screening data (PubChem)
Giardia kill: Small Molecules that selectively kill Giardia lamblia: qHTS | Giardia lamblia trophozoite viability | activity change, % at 7.66 µM, hits read low | hit rate 0.15% among 340,000 | AID 540267, 2011; in the data active = activity change below about -80%; inconclusive = between about -30% and that limit;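 note: parasites exposed to compound for two days anaerobically before the ATP read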
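Trophozoite viability was measured as ATP-dependent luminescence, read 15-30 min after reagent addition. Before that, parasites at 100 cells/well were exposed to compounds for 48 h, anaerobically, at 37 deg C.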
TDP1 cell CPT: qHTS for Inhibitors of human tyrosyl-DNA phosphodiesterase 1 (TDP1): qHTS in cells in presence of CPT; Potency, µM (series often up to 46.2 µM), actives largely listed as inhibitors; hit rate 12% among 420,000; chicken DT40 Tdp1-/-;hTDP1 cells + 20 nM CPT, ATP luminescence, 48 h; AID 686979, 2013; note: nearly all actives have a fitted effect of over 55% in size
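Chicken DT40 Tdp1-/- cells complemented with human TDP1, 400 cells/well, exposed to compounds plus 20 nM camptothecin for at least 48 h at 37 C; viability read as ATP content by CellTiter-Glo luminescence.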
TDP1 block: qHTS Assay for Inhibitors of Tyrosyl-DNA Phosphodiesterase (TDP1); Potency, µM (titrated, usually from 130 µM), usual class: inhibitors; Tyrosyl-DNA phosphodiesterase 1 (Homo sapiens), Q9NUW8; recombinant TDP1, AlphaScreen DNA substrate cleavage; hit rate 0.28% among 350,000; note: nearly all actives have a fitted effect of over 40% in size
Target sequence (Q9NUW8 whole entry, looked up): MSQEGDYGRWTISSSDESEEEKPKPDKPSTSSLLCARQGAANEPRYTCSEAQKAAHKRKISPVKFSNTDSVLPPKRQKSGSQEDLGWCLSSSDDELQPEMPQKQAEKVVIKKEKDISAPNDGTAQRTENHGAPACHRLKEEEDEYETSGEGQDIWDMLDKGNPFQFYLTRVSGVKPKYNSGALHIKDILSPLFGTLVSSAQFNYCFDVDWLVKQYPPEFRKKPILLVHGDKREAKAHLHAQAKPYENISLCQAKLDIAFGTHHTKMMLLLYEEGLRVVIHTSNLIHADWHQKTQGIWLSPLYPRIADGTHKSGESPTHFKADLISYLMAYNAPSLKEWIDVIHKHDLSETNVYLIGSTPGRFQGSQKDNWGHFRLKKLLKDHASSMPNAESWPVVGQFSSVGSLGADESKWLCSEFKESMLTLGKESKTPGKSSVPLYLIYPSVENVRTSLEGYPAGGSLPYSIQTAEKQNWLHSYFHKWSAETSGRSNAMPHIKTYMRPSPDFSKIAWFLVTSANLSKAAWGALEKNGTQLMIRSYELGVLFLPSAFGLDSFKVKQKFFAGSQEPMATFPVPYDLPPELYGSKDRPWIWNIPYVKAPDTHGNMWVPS
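Recombinant human Tdp1 (E. coli-expressed, 1 nM final) preincubated with compounds 15 min at room temperature, then 5'-biotin/3'-phosphotyrosine-FITC DNA substrate (15 nM final) added for 5 min. AlphaScreen beads (10 ug/ml final) added 10 min; cleavage lowers signal.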
DT40 TDP1 no CPT: qHTS for Inhibitors of human tyrosyl-DNA phosphodiesterase 1 (TDP1): qHTS in cells in absence of CPT; DT40 Tdp1-/- hTDP1 cells, no CPT, ATP luminescence, 48 h; Potency, µM (series often up to 46.2 µM), hits mostly inhibitors; hit rate 15% among 420,000; AID 686978, 2013; note: nearly all actives have a fitted effect of over 55% in size
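No-CPT arm: Tdp1-/-;hTDP1 DT40 cells (400/well) plus compounds, incubated ≥48 hr at 37 °C. Readout CellTiter-Glo luminescence.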
IL1B secr inh: qHTS for Inhibitors of Inflammasome Signaling: IL-1-beta AlphaLISA Primary Screen. hit rate 4.7% among 360,000. AID 743279, 2014. THP-1 LPS/ATP IL-1B secretion, AlphaLISA, 16 h; hits give low values. activity change, % at 57.5 µM; in the data active = activity change below about -50%; inconclusive = mostly about -30% to -49%
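THP-1 cells pretreated 1 hr with compounds (up to 57.5 uM final), then stimulated with LPS (250 ng/mL final) plus ATP (1.25 mM final); secreted IL-1B measured by AlphaLISA after 16 hr, decreased signal indicating inhibition.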
ELG1 repair inh: qHTS screen for small molecules that inhibit ELG1-dependent DNA repair in human embryonic kidney (HEK293T) cells expressing luciferase-tagged ELG1; hit rate 2.3% among 330,000; HEK293T ELG1-luciferase reporter, luminescence, 16 h; DNA damage induced by 5-fluorouridine; Potency, µM (titrated, usually from 46.1 µM), usual class: inhibitors; AID 504467, 2011; note: nearly all actives have a fitted effect of over 55% in size
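Reporter activity after DNA damage by 5-fluorouridine is monitored. Compound-treated cells incubate 16 hr at 37 °C, then ONE-Glo is added for 30 min before luminescence reading.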
A number is an active result; 0 = inactive; ? = inconclusive; - = no result given; [ ] = remark or other dose. The list is not random: actives were taken first. Their share in the collection is about 19%. Unless noted, calls come from the whole dose curve; as a rule, active = well fitted curve in the direction sought with a large enough effect; inconclusive = small, poorly fitted or top-dose-only effect, or another doubt; inactive = no such curve, though single readings can be large; an effect the other way counts as inactive or inconclusive.

SMILES	Giardia kill	TDP1 cell CPT	TDP1 block	DT40 TDP1 no CPT	IL1B secr inh	ELG1 repair inh
CCC(C)c1ccc(NC(=O)COc2c(F)c(F)c(C(F)(F)F)c(F)c2F)cc1 (centres undefined)	0	?	0	?	-77	0
COc1ccc(Cl)cc1NC(=O)CSc1nc(Nc2ccccc2)nc(N2CCOCC2)n1	0	?	0	18µM	0	0
O=C(c1ccc2c(c1)CCN2S(=O)(=O)c1ccc(Cl)cc1)N1CCN(c2ccccc2F)CC1	-	21µM	0	16µM	-	-
OC1CCN(c2c3c(nc4cc(-c5ccc(Cl)cc5)nn24)CCC3)CC1	0	23µM	0	21µM	?	18µM
CCn1cc(C(=O)NCCc2ccc(Cl)cc2)c(=O)c2cc(S(=O)(=O)N3CCC(C)CC3)ccc21	-	?	0	18µM	-	-
CC(C)(C)CC(=O)N1CCC(c2nc3c(nnn3Cc3c(F)cccc3Cl)c(=O)[nH]2)CC1	0	16µM	0	?	0	16µM
Cc1ccc(NC(=O)CN2CCCC2c2cccn2C)cc1C (centres undefined)	0	0	0	?	0	0
CCCc1nc2oc3c(NCC(C)O)ncnc3c2c2c1CCCC2 (centres undefined)	0	?	0	?	0	23µM
O=C(Cn1c(=O)[nH]c2ccccc2c1=O)N1CCN(Cc2ccc3c(c2)OCO3)CC1	0	?	0	?	0	23µM
C=CCNc1nc2c(c(=O)n(C)c(=O)n2C)n1CC	0	0	0	0	0	0
O=C(NCc1cccc(Cl)c1)c1cccc2c(-c3cccnc3)coc12	-	16µM	-	?	?	-
Cn1c2ccccc2c(=O)c2ccc(Cl)cc21	-	0	-	0	0	-
CCC(=O)N1c2ccccc2CC1C(=O)NCCCN1CCN(c2ccccc2)CC1 (centres undefined)	-	?	0	?	-	-
Cc1sc2ncnc(N3CCC(C(=O)Oc4cccc(Cl)c4Cl)CC3)c2c1C	0	0	0	0	0	0
CCOC(=O)c1c(NC(=S)Nc2ccccc2)sc2c1CC(C)(C)SC2	0	16µM	0	?	0	?
COc1ccc(/C=C/C(=O)Nc2ccc(S(=O)(=O)N3CCOCC3)cc2)c(OC)c1	0	?	0	18.4µM	0	23.1µM
CC(C)CC(=O)N1CCN(Cc2ccccc2Cl)CC1	0	0	-	0	0	0
CCOc1cc(/C=C/C(=O)O)ccc1OCCO	0	13µM	0	18µM	0	0
COc1ccc(-c2nn3c(=O)cc(CN4CCN(C(=O)Nc5ccc(C)c(Cl)c5)CC4)nc3s2)cc1	-	0	0	0	-	-
COc1cc([C@@H]2[C@H]3CNCC=C3C(C#N)=C(N)C2(C#N)C#N)ccc1OC(C)C	0	9.2µM	0	?	0	?
Cc1cccc(NC(=O)CS(=O)(=O)c2nc(-c3ccccc3)cn2-c2cccc(Cl)c2)c1C	-	23µM	0	18µM	-	-
FC(F)(F)c1cccc(N2CCN(c3ccc4nnc(-c5ccccc5)n4n3)CC2)c1	0	16.4µM	0	?	?	?
CC(O)CNCCCOc1cccc(C(F)(F)F)c1 (centres undefined)	0	0	0	0	0	0
Cc1cc(C)cc(NC(=O)CSc2nnc(CNC(=O)c3c(F)cccc3Cl)o2)c1	-	0	0	0	-	-
O=C(Cc1ccc(Cl)cc1)N/N=C1\CCCc2ccccc21	0	?	0	23µM	0	0
SMILES	Giardia kill	TDP1 cell CPT	TDP1 block	DT40 TDP1 no CPT	IL1B secr inh	ELG1 repair inh
O=C(O/N=C1\C(=O)N(c2ccccc2)c2ccccc21)C1CC1	0	?	0	0	0	0
CCC(=O)Oc1c(Sc2ccc(Cl)cc2)c(C)nn1C(C)(C)C	-	?	0	0	-	-
O=C(NCCCN1CCN(c2ccc(F)cc2)CC1)C1COc2ccccc2C1 (centres undefined)	-	23.1µM	0	?	-	-
CC(=O)c1ccc(N2CCN(C(=O)c3ccc(Br)cc3)CC2)c(F)c1	0	9.2µM	0	13µM	0	?
Oc1c(Br)cc(Br)cc1C=Nc1ccc2[nH]ncc2c1	0	0	-	?	0	?
COc1ccc(/C=N\NC(=O)c2ccc(-c3ccccc3)cc2)cc1COC(C)=O	0	?	0	?	0	0
COc1cc(C(=O)NC(=S)NCc2ccncc2)cc(OC)c1OC	-	?	-	20.6µM	0	-
Cc1nnc(SCC(=O)Nc2nsc(-c3ccccc3)n2)s1	0	?	0	0	0	?
COc1cccc(C(c2nnnn2Cc2ccco2)N2CCN(c3cccc(C)c3C)CC2)c1OC (centres undefined)	0	?	0	26µM	0	?
Clc1ccc(OCCN2CCN(c3ncnc4sccc34)CC2)cc1	0	0.58µM	0	0.58µM	0	?
C#CCn1c(=NC(=O)CSCC(=O)N2CCOCC2)sc2ccccc21	0	0	0	?	0	0
Cc1ccc(CN2C(=O)C(CC(C)C)Nc3ncnc(N4CCN(c5ccccn5)CC4)c32)cc1 (centres undefined)	0	?	-	18µM	-56	?
CCNC(=O)NC1c2ccccc2CSc2ccccc21 (centres undefined)	0	0	-	?	0	-
Cc1nc(CS(=O)(=O)c2ccc(Cl)cc2)cc(N2CCOCC2)n1	0	0	0	0	0	0
COC(=O)C1=C(C(=O)OC)[C@]2([C@@H]3CCCCN[C@@H](Cc4ccccc4)C(=O)N3Cc3ccccc3)C=C[C@H]1O2	0	15µM	-	13µM	0	-
O=C(NNc1ccccc1Br)C(O)(c1cccc(C(F)(F)F)c1)c1cccc(C(F)(F)F)c1	0	29µM	0	15µM	-59	?
COC(=O)C1=CN(c2ccc(C(C)(C)C)cc2)C(N)=C(C#N)C1c1cccc2ccccc12 (centres undefined)	-	14.6µM	-	13µM	0	-
Cc1ccc(S(=O)(=O)CCC(=O)N2CCN(c3ccc(Cl)cc3)CC2)cc1	0	13µM	0	21µM	0	?
c1ccc2c3n(nc2c1)CCCO3	0	0	0	0	0	0
O=C(c1cccc(Cl)c1)N1CCC(c2nc3c(nnn3Cc3ccc(F)cc3F)c(=O)[nH]2)CC1	-	?	0	?	-	-
Cc1ccc(Nc2c([N+](=O)[O-])ccc3nonc23)c(C)c1	0	0	-	0	0	0
CC(C)NC(=O)c1sc2nc3c(c(-c4cccs4)c2c1N)CN(C)CC3	0	0	0	?	0	0
CCc1ccc(NC(=O)CSc2nccn2C2CCCC2)cc1	-	18µM	0	?	-	-
CC1CCC(NC(=O)CC(NC(N)=O)c2ccccc2Cl)CC1 (centres undefined)	0	0	0	0	0	?
